High-throughput results as filed in PubChem.
Rows were chosen to be rich in hits. Some 3% of all compounds tested hit in one or more screens of this group.
CHT allo act: human CHT allosteric activation; B-score at 10 µM; 310,000 tested, 0.49% active; CHT-expressing cells, membrane potential dye, choline EC20; hits give high values; LV-AA mutant CHT in HEK293 cells;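 active means initial fluorescence not abnormally high and integrated response B-score, plate-corrected, over 3 SD above library mean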
NALP1 inh: NALP1 inhibition; S. cerevisiae NALP1/ASC/caspase-1 growth, X-gal OD620, 72 h; inhibition, % at 10 µM; 280,000 tested, 0.61% active; in the data active means inhibition mostly above about 24%, no sharp cut-off; inactive means mostly below about 32%
CHT block: human CHT choline transport inhibition; 310,000 tested, 0.86% active; Q9GZV3; B-score at 10 µM; CHT-expressing cells, membrane potential dye, choline response; hits give low values; AID 488975;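 active means B-score over 3 SD under the library average, and starting fluorescence ratio not unusually high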;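 further: choline stimulus applied at its EC90 after an EC20 pre-addition; B-score computed on integrated fluorescence ratio after choline addition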
Bfl-1 A1 inh: inhibitors of the anti-apoptotic protein A1, read as caspase activation. caspase activation, % (test concentration not listed). 330,000 tested, 0.066% active. MEF A1-2A-BIM cells, Caspase-Glo 3/7 luminescence, 3 h; percent of clofoctol response, vehicle zero;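 active means over half of replicate activation scores above 10%, or exactly half above 10 with the replicate mean above 10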
NLRP3 yeast inh: NALP3 inhibition in yeast; Yeast reconstituted NLRP3/ASC/caspase-1, beta-gal luminescence, 24 h; inhibition, % at 10 µM; 330,000 tested, 0.39% active; AID 2825;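 active means inhibition of 50% or more; inactive means inhibition below 50%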;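 further: plate controls were induced DMSO wells for no effect and uninduced yeast grown without galactose for full effect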
Mot1-301 SUMO: SUMOylation pathway inhibition by Mot1-301 growth rescue | growth rescue, % at 18.8 µM | AID 2716 | 320,000 tested, 1% active | S. cerevisiae Mot1-301 growth rescue, ATP luminescence, 38.5C; percent above DMSO median, 100 means doubled;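 active means every valid replicate shows activation above 250% relative to neutral control wells; inactive means the rest, any valid replicate at or below 250%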;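 further: OY570 slx delta 5 strain wells were the positive control but not used for scaling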
NALP3 yeast conf: confirmation of NALP3 inhibitors in yeast | AID 435006 | inhibition, % at 10 µM | yeast expressing human NALP3, luminescence | 1,300 tested, 81% active | shares compounds with NLRP3 yeast inh; in the data active means inhibition above about 48%
Casp1-ASC yeast: counter-screen for NALP3 inhibitors: yeast caspase-1-ASC; yeast expressing Caspase-1-ASC, luminescence counter screen; inhibition, % at 10 µM; 1,000 tested, 66% active; AID 488784; shares compounds with NLRP3 yeast inh
NALP3 yeast rt: retest-confirmed inhibitor of NALP3 in yeast; shares compounds with NLRP3 yeast inh; yeast expressing human NALP3, luminescence read-out; inhibition, % at 10 µM; 1,000 tested, 53% active; AID 488794
* marks the source's active call; other numbers are inactive results. Unless noted, no stated cut-off is given here; in the data, active means inhibition above about 50%; inactive means the rest.

For CCN(c1ccccc1)S(=O)(=O)c1ccc(N2CCN(c3ccc(O)cc3)CC2)nc1 the results were Bfl-1 A1 inh -1, NLRP3 yeast inh 30 and Mot1-301 SUMO 156.
Screening COc1ccc(-n2c(SCC(C)=O)nc3sc(C)c(C)c3c2=O)cc1 returned CHT allo act inactive, NALP1 inh 9, CHT block inactive, Bfl-1 A1 inh 1, NLRP3 yeast inh 9 and Mot1-301 SUMO -18.
CC1(C)COC(/C=C/c2cccc([N+](=O)[O-])c2)=N1 was read as CHT allo act inactive, NALP1 inh 11, CHT block inactive, Bfl-1 A1 inh -1, NLRP3 yeast inh 55*, Mot1-301 SUMO -6, NALP3 yeast conf 62*, Casp1-ASC yeast 74* and NALP3 yeast rt 57*.
`COc1ccc(N2C(=O)CC(N3CCN(c4cccc(Cl)c4)CC3)C2=O)cc1` (centres undefined) gave CHT allo act inactive, NALP1 inh 4, CHT block inactive, Bfl-1 A1 inh 0, NLRP3 yeast inh 15 and Mot1-301 SUMO 10.
For CC(C)(C)C1CCc2[nH]c3ccccc3c(=O)c2C1 (centres undefined) the results were CHT allo act inactive, NALP1 inh -3, CHT block inactive, Bfl-1 A1 inh 0, NLRP3 yeast inh 72*, Mot1-301 SUMO 154, NALP3 yeast conf 94*, Casp1-ASC yeast 72* and NALP3 yeast rt 77*.
O=C(Nc1cccnc1)c1ccc(COc2cc(Cl)ccc2Cl)o1 was read as CHT allo act inactive, NALP1 inh 12, CHT block inactive, Bfl-1 A1 inh 0, NLRP3 yeast inh 16 and Mot1-301 SUMO 14.
For O=[N+]([O-])c1ccc(N2CCCC2)cc1N1CCCC1 the results were CHT allo act inactive, NALP1 inh -9, CHT block inactive, Bfl-1 A1 inh 1, NLRP3 yeast inh 58*, Mot1-301 SUMO 16, NALP3 yeast conf 52*, Casp1-ASC yeast 63* and NALP3 yeast rt 53*.
Cc1cc2ccccn2c1C(=O)c1ccccc1Br was read as CHT allo act inactive, NALP1 inh 10, CHT block inactive, Bfl-1 A1 inh 0, NLRP3 yeast inh 57*, Mot1-301 SUMO 30, NALP3 yeast conf 55*, Casp1-ASC yeast 50* and NALP3 yeast rt 45.
For CCOc1ccccc1NC(=O)NC1CCN(CC(=O)Nc2ccc3c(c2)OCCO3)CC1 the results were CHT allo act inactive, NALP1 inh -1, CHT block inactive, Bfl-1 A1 inh 1, NLRP3 yeast inh 2 and Mot1-301 SUMO 74.
`CCC(C)NC(=S)Nc1ccccc1` (centres undefined) gave NALP1 inh 13 and NLRP3 yeast inh 1.
`CCC(=O)Nc1cccc(NC(=O)c2cc3ccccc3o2)c1` gave CHT allo act inactive, NALP1 inh -1, CHT block inactive, Bfl-1 A1 inh -6, NLRP3 yeast inh 26 and Mot1-301 SUMO 8.
Screening CC1(C)Cc2ccccc2C(c2cc3ccccc3oc2=O)=N1 returned CHT allo act inactive, NALP1 inh -2, CHT block inactive, Bfl-1 A1 inh inconclusive, NLRP3 yeast inh -2 and Mot1-301 SUMO 36.
`Cc1ccc(-c2cnn(-c3cccc(C(F)(F)F)c3)c2N)cc1` gave CHT allo act inactive, NALP1 inh 3, CHT block inactive, Bfl-1 A1 inh -1, NLRP3 yeast inh 57*, Mot1-301 SUMO 1, NALP3 yeast conf 66*, Casp1-ASC yeast 49 and NALP3 yeast rt 31.
